From the supplement of paper PMC9262897, “Low-cost anti-mycobacterial drug discovery using engineered E. coli” (Nature Communications, 2022)
Where a name gives a salt, the structure may show the parent alone. ± gives the standard deviation of the averaged measurements.

system: E. coli TESEC Mtb Alr; assay: growth (OD600 after 10 h); higher = more growth (less inhibition); conditions: arabinose 100 nM; compound 0.1 mM; raw OD600 reference: median of DMSO wells 0.413, cell-free background 0.052
Procedure: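 TESEC Mtb Alr E. coli (ΔaraC ΔtolC ΔentC Δalr ΔdadX, arabinose-inducible Mtb Alr) or the Alr+ wild-type control strain, grown in defined M9-fructose medium without D-alanine in 96-well plates with Prestwick library compounds at 0.1 mM and 1% DMSO. Low Alr induction is 0.1 µM arabinose and high induction is 10 mM arabinose.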

Row | SMILES | growth
1 | NS(=O)(=O)c1cc2c(cc1Cl)N=CNS2(=O)=O [Chlorothiazide] | 0.403 ± 0.014
2 | CN(C)CCc1c[nH]c2ccc(Cn3cncn3)cc12 [Rizatriptan benzoate] | 0.408 ± 0.012
3 | Nc1ncn(C2OC(CO)C(O)C2O)c(=O)n1 (stereo not drawn) [Azacytidine-5] | 0.385 ± 0.022
4 | CC(=O)N[C@@H](CC(=O)N[C@@H](CCC(=O)O)C(=O)O)C(=O)O [Spaglumic acid] | 0.434 ± 0.0089
5 | Cc1c(NC(=O)c2cccnc2)c(=O)n(-c2ccccc2)n1C [Nifenazone] | 0.413 ± 0.017
6 | Cc1ccnc2c1NC(=O)c1cccnc1N2C1CC1 [Nevirapine] | 0.402 ± 0.014
7 | CC(C)NCC(O)COc1ccc(CCOCC2CC2)cc1 (stereo not drawn) [Betaxolol hydrochloride] | 0.404 ± 0.011

same assay, conditions: arabinose 10000000 nM; compound 0.1 mM; raw OD600 reference: median of DMSO wells […], cell-free background 0.052

Row | SMILES | growth
8 | CCCCN(CCCC)CCC(O)c1cc2c(Cl)cc(Cl)cc2c2cc(C(F)(F)F)ccc12 (stereo not drawn) [Halofantrine hydrochloride] | 0.427 ± 0.019
9 | CO[C@@H]1[C@@H](O[C@@H]2O[C@H](C)[C@@H](O[C@H]3C[C@@](C)(O)[C@@H](OC(=O)CC(C)C)[C@H](C)O3)[C@H](N(C)C)[C@H]2O)[C@@H](CC=O)C[C@@H](C)[C@@H](O)/C=C/C=C/C[C@@H](C)OC(=O)C[C@H]1OC(C)=O [Josamycin] | 0.0519 ± 0.00093
10 | Cc1ccccc1C(OCCN(C)C)c1ccccc1 (stereo not drawn) [Orphenadrine hydrochloride] | 0.321 ± 0.029
11 | O=C(NCC1CCCCN1)c1cc(OCC(F)(F)F)ccc1OCC(F)(F)F (stereo not drawn) [Flecainide acetate] | 0.356 ± 0.018
12 | C[C@]12CC[C@@H]3c4ccc(O)cc4C[C@@H](CCCCCCCCC[S+]([O-])CCCC(F)(F)C(F)(F)F)[C@H]3[C@@H]1CC[C@@H]2O (stereo partly drawn) [Fulvestrant] | 0.355 ± 0.028
13 | CN1CCN(CC(=O)N2c3ccccc3C(=O)Nc3cccnc32)CC1 [Pirenzepine dihydrochloride] | 0.334 ± 0.019
14 | CCCCC(=O)N(Cc1ccc(-c2ccccc2-c2nnn[nH]2)cc1)[C@H](C(=O)O)C(C)C [Valsartan] | 0.339 ± 0.012
15 | CCOc1ccccc1OCC1CNCCO1 (stereo not drawn) [Viloxazine hydrochloride] | 0.366 ± 0.0079
16 | Cc1nc2n(c(=O)c1CCN1CCC(c3noc4cc(F)ccc34)CC1)CCCC2 [Risperidone] | 0.305 ± 0.023
17 | C=C1C(=O)O[C@H]2[C@H]1CC/C(C)=C/CC[C@@]1(C)O[C@@H]21 [Parthenolide] | 0.316 ± 0.02
18 | CC(C(O)c1ccc(O)cc1)N1CCC(Cc2ccccc2)CC1 (stereo not drawn) [Ifenprodil tartrate] | 0.312 ± 0.0043
19 | O=C(c1ccc(F)cc1)C1CCN(CCn2c(=O)[nH]c3ccccc3c2=O)CC1 [Ketanserin tartrate hydrate] | 0.2801 ± 0.002
20 | COc1cc2nc(N(C)CCCNC(=O)C3CCCO3)nc(N)c2cc1OC (stereo not drawn) [Alfuzosin hydrochloride] | 0.318 ± 0.013
21 | CN(C)C(=O)C(CCN1CCC(O)(c2ccc(Cl)cc2)CC1)(c1ccccc1)c1ccccc1 [Loperamide hydrochloride] | 0.0518 ± 0.00072
22 | CNCCC=C1c2ccccc2C=Cc2ccccc21 [Norcyclobenzaprine] | 0.212 ± 0.011
23 | O=S(=O)(O)c1cc(O)ccc1O [Ethamsylate] | 0.344 ± 0.022
24 | N[C@@H]1CONC1=O [D-cycloserine] | 0.328 ± 0.015
25 | Clc1ccc(CO/N=C(\Cn2ccnc2)c2ccc(Cl)cc2Cl)c(Cl)c1 [Oxiconazole Nitrate] | 0.0891 ± 0.0035
26 | COc1cc(NS(=O)(=O)c2ccc(N)cc2)ncn1 [Sulfamonomethoxine] | 0.331 ± 0.0088
27 | C[C@@H]1NC(=O)NC1=O [Methylhydantoin-5-(L)] | 0.352 ± 0.014
28 | Cn1c(=O)c2c(ncn2CC(=O)O)n(C)c1=O [Acefylline] | 0.347 ± 0.01
29 | CCC(=O)O[C@]1(C(=O)SCF)[C@H](C)C[C@H]2[C@@H]3C[C@H](F)C4=CC(=O)C=C[C@]4(C)[C@@]3(F)[C@@H](O)C[C@@]21C [Fluticasone propionate] | 0.381 ± 0.034
30 | Cn1c(=O)c2c(ncn2CCO)n(C)c1=O [Etofylline] | 0.349 ± 0.0046
31 | CCOC(=O)[C@H](CCc1ccccc1)N[C@@H](C)C(=O)N1CCC[C@H]1C(=O)O [Enalapril maleate] | 0.355 ± 0.017
32 | CCC[C@@H]1C[C@@H](C(=O)N[C@@H]([C@H]2O[C@H](SC)[C@H](O)[C@@H](O)[C@H]2O)[C@@H](C)O)N(C)C1 [Lincomycin hydrochloride] | 0.12 ± 0.019
33 | CC(C)(C)NC[C@H](O)COc1nsnc1N1CCOCC1 [Timolol maleate salt] | 0.32 ± 0.021
